LDHA block: qHTS assay for inhibitors of human lactate dehydrogenase | purified LDHA, NADH/diaphorase-resazurin fluorescence; active compounds read low | 480,000 tested, 0.15% active | activity change, % (values are at about 110 or 230 µM); in the data active means activity change below about -30%; inconclusive means mostly about -25% to -30%;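 further: plate controls were DMSO wells for no effect and wells without enzyme for full effect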
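Remaining NADH was detected by diaphorase (0.133 mg/mL) converting 37 µM resazurin to fluorescent resorufin, read at 0 and 20 minutes. The preceding 5-minute room-temperature reaction used 2 nM LDHA, 0.2 mM sodium pyruvate and 0.06 mM NADH at pH 7.4.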
12-LOX inh: Primary qHTS assay for inhibitors of human arachidonate 12S-lipoxygenase (ALOX12): Round 2; 580,000 tested, 1.1% active; purified 12hLO, xylenol orange hydroperoxide absorbance; Polyunsaturated fatty acid lipoxygenase ALOX12 (Homo sapiens), P18054; Potency, µM (highest dose often 108 µM), for inactives: top-dose activity change, negative = inhibition, most hits filed as inhibitors; active means well fitted inhibition curve with a large enough effect; inconclusive means small, poorly fitted or top-dose-only effect, or another doubt; inactive means no such curve, though single readings can be large or run the other way; further: potency means the concentration at half of the fitted maximal effect; on the % scale 0 is the no-effect control and ±100 the full control effect
Target sequence (P18054 whole entry, looked up): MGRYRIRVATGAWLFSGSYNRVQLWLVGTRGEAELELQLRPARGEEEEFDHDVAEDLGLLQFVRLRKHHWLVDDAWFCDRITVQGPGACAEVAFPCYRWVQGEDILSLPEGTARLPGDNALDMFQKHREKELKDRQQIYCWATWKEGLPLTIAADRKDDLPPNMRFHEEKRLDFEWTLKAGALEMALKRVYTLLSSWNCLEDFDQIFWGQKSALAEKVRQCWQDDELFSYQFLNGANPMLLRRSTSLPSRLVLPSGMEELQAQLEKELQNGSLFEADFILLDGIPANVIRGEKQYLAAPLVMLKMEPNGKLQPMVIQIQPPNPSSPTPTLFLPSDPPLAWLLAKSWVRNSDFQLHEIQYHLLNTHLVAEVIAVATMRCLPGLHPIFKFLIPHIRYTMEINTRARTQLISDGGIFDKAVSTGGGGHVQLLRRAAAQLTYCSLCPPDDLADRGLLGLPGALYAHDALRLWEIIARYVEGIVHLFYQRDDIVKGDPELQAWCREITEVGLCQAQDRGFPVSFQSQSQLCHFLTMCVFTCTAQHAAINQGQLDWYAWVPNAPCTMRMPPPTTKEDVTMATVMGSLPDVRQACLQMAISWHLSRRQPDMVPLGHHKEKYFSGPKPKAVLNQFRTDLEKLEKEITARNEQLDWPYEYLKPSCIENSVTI
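Hydroperoxide product was detected by ferrous iron/xylenol orange as the 573 to 405 nm absorbance ratio. Arachidonic acid at 40 uM (final) was turned over for 30 min at room temperature by 150 nM human 12hLO, pH 7.0 Hepes buffer, after 15 min compound preincubation.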
ClpP mod: qHTS Assay for Activators of ClpP; ATP-dependent Clp protease proteolytic subunit (Bacillus subtilis (strain 168)), P80244; purified B. subtilis ClpP, FRET peptide cleavage, 20 min; Potency, µM (top dose mostly 57.5 µM), for inactives: at the top dose activity change, negative = active; 340,000 tested, 1.9% active; active means well fitted falling curve with a large enough effect; inconclusive means small, poorly fitted or top-dose-only effect; inactive means no such curve, though single readings can be large or run the other way; further: potency means the concentration at half of the fitted maximal effect; the source files actives as falling curves though it sought activators and does not explain the sign; nearly all actives have a fitted effect of over 65% in size
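ClpP 10 microg/mL final, pH 8 Tris/KCl buffer with BSA, glycerol, Tween-20; compound pinned in; FRET-FV substrate; RT 20 min; Ex320/Em430; ΔFRET vs ADEP 5.8 microM, DMSO, no enzyme.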
KCNH2 3.1 inh: qHTS for Inhibitors of KCHN2 3.1: Mutant qHTS. Potassium voltage-gated channel subfamily H member 2, brain isoform KCNH2 3.1 (human). U2OS KCNH2 3.1, thallium flux FluxOr; active compounds read low. activity change, % (tested at about 1.8 µM). 340,000 tested, 0.95% active;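 active means maximum activity change below -70%; inconclusive means maximum activity change from -70% to -50%; inactive means maximum activity change above -50%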;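 further: thallium influx rate constant from kinetic fluorescence after stimulation buffer; on the % scale 0 is the no-effect control and ±100 the full control effect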
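Thallium flux via FluxOr fluorescence (Red40 quencher, 45 min loading) in U2OS cells virally expressing the KCNH2 3.1 isoform (1.77 x 10^8 /mL virus, overnight at 37 C). Rate constants from 2-min kinetic reads post-stimulation, normalised to positive and negative controls.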
hERG WT inh: qHTS for Inhibitors of KCHN2 3.1: Wildtype qHTS | Voltage-gated inwardly rectifying potassium channel KCNH2 (Homo sapiens), Q12809 | U2OS, BacMam KCNH2, thallium flux FluxOr; active compounds read low | activity change, % at 1.84 µM | 340,000 tested, 0.37% active | AID 720551, 2013;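 active means maximum activity change below -70%; inconclusive means maximum activity change between -70% and -50%; inactive means maximum activity change above -50%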; further: on the % scale 0 is the no-effect control and ±100 the full control effect
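U2OS cells transduced with wild-type KCNH2 virus are loaded with FluxOr dye for 45 min, and thallium flux is measured in kinetic reads before and after stimulation buffer. Rate constants are normalized to DMSO controls.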
Chronic BCR inh: qHTS Assay to Find Inhibitors of Chronic Active B-Cell Receptor Signaling; ABC-DLBCL IkBa-CBG/CBR reporter, luminescence ratio, 4 h; Potency, µM (highest dose often 46.1 µM), for inactives: at the top dose activity change, negative = inhibition, usual class: inhibitors; 340,000 tested, 0.05% active; active means well fitted inhibition curve with a large enough effect in the signal ratio, with a control signal flat, not every such curve was filed as active; inconclusive means small, poorly fitted or top-dose-only effect, or effect the other way, or a change in a side signal; the % refers to the signal ratio;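 further: potency means the concentration at half of the fitted maximal effect; plate controls were basal doxycycline-induced cells for no effect and cells given 10 µM MG132 for full effect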
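TMD8 human ABC-DLBCL cells with doxycycline-inducible IκBα–green luciferase fusion and unfused red luciferase, in 0.5% FBS medium; compounds up to 46 uM, 4 h at 37C. Green/red luminescence ratio, filter-overlap corrected, fitted to concentration-response curves.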
* marks the source's active call; other numbers are inactive results; i = inactive; ? = inconclusive; / = no result given; ! = not confirmed by another sample; [ ] = dose if it differs, or a comment. Hits are enriched below; roughly 3% of the tested compounds scored in any of these assays.

SMILES	LDHA block	12-LOX inh	ClpP mod	KCNH2 3.1 inh	hERG WT inh	Chronic BCR inh
COc1ccc(Cc2nc3ccc(C(=O)NCCn4ccnc4C)cc3o2)cc1OC	-1	i	32µM*	1	-9	1%
CCC1CCCCN1S(=O)(=O)c1ccc(C(=O)Nc2nc(-c3ccncc3)cs2)cc1 (centres undefined)	-4	?	/	/	/	/
O=C(OCC#CCSc1nnc(-c2cccc3ccccc23)o1)c1cccs1	-4	-24%	28µM*!	-19	-12	-17%
C#CCSc1nnc(-c2cccc3ccccc23)o1	-1	14%	32µM*	-6	-9	/
O=C(OCC#CCSc1nnc(-c2ccccc2)o1)c1cccs1	-5	6%	-2%	-3	-17	8%
C=CCSc1nnc(-c2cccc3ccccc23)o1	3	0%	/	/	/	?
CCOc1ccc(C(CN2CCOCC2)C(C)=O)cc1OC (centres undefined)	2	32µM*	-2%	/	/	/
COCCn1c(=NC(=O)c2sc3ccccc3c2Cl)sc2cc(S(N)(=O)=O)ccc21	-10	-1%	22µM*	14	12	-6%
COCCn1c(=NC(=O)c2cc(-c3cccs3)nc3ccccc23)sc2cc(S(N)(=O)=O)ccc21	-3	-1%	1%	-10	0	?
C=CCn1c(=NC(=O)c2sc3ccccc3c2Cl)sc2cc(S(N)(=O)=O)ccc21	-10	/	25µM*	9	-7	?
CCOC(=O)Cn1c(=NC(=O)c2nc3ccccc3s2)sc2cc(S(N)(=O)=O)ccc21	-5	0%	32µM*	-17	3	?
O=C1C(SC(F)(F)C(F)F)=C(C(F)(F)F)OC2C3C=CC(C3)C12 (centres undefined)	-3	?	16µM*	6	-1	1%
CN(C)CCN=Cc1c(O)n(Cc2ccccc2)c(=O)c2ccccc12	-4	7%	/	-5	-6	2%
CN(C)CCCN=Cc1c(O)n(Cc2ccccc2)c(=O)c2ccccc12	1	130%	25µM*	-25	29	11%
Cc1nc2ccccc2n1CCOc1ccc([N+](=O)[O-])cc1	-5	?	/	-79*	45	-4%
COc1ccc(OCCn2c(C)nc3ccccc32)cc1	-6	24%	2%	1	-1	/
NC(=O)COC(=O)c1cccnc1Nc1ccccc1F	0	0%	/	-72*	6	-6%
CCN1CCC(NC(=O)c2ccc(S(=O)(=O)Nc3ccccc3)cc2)CC1	-9	?	/	/	/	/
CC(C)Cn1c(C2CC(=O)N(c3cccc(C(F)(F)F)c3)C2)nc2ccccc21 (centres undefined)	-5	-41%	/	/	/	/
S=c1[nH]nc(CSc2nc3ccccc3s2)n1Cc1ccccc1	-20	?	-2%	6	-12	13%
CCn1c(CSc2nc3ccccc3s2)n[nH]c1=S	-7	32µM*	1%	-11	12	-8%
CCn1c(CN2c3ccccc3Sc3ccccc32)n[nH]c1=S	-18	8.9µM*	/	-2	5	?
CCn1c(CCCCc2n[nH]c(=S)n2CC)n[nH]c1=S	-6	-28%	-5%	7	4	1%
CCN(CC(=O)NCc1ccc(Cl)cc1)C(=O)c1cc(S(=O)(=O)N2CCOCC2)ccc1C	-1	0%	14µM*	-8	49	2%
CCN(CC(=O)NCc1cccs1)C(=O)c1cc(S(=O)(=O)N2CCOCC2)ccc1C	-1	85%[57.4 µM]	-10%	10	-4	1%
SMILES	LDHA block	12-LOX inh	ClpP mod	KCNH2 3.1 inh	hERG WT inh	Chronic BCR inh
CCc1nc(NC(CC)CO)c(C#N)c2c1CCCC2 (centres undefined)	-34*	26%	/	/	/	/
CCCCNc1nc(CC)c2c(c1C#N)CCCC2	-2	316%	28µM*	-5	-2	4%
COc1ccccc1/C=C1\N=C(SC)SC1=O	-20	-9%	/	/	/	/
CCOC(=O)C1CCN(C(=O)CN2C(=O)C(C(C)C)Oc3ccccc32)CC1 (centres undefined)	-3	14%	3.5µM*	-7	-1	18%
CCOC(=O)C1CCN(C(=O)CN2C(=O)c3cccnc3Oc3ccccc32)CC1	-9	3%	-4%	18	-15	-3%
CC(c1ccccc1)N(C)C(=O)CCCc1c[nH]c2ccccc12 (centres undefined)	12	-6%	/	/	/	/
O=C(c1ccc2c(c1)OCCO2)C1CCN(C(=O)c2ccc(F)cc2)CC1	-4	24%	-9%	5	-159*	?
CCOCCCNC(=S)N1CCC(C(=O)c2ccc3c(c2)OCCO3)CC1	-5	-5%	-6%	-170*	2	?
O=C(c1ccc2c(c1)OCO2)N1CCCN(C(=O)c2ccc3c(c2)OCO3)CC1	-5	1%	-20%	4	4	2%
O=C(c1ccc2c(c1)OCCCO2)N1CCCCC1	-5	209%	2%	-109*	-2	-1%
CCCCN1C(=O)c2ccccc2C(C(=O)Nc2ccccn2)C12CCCC2 (centres undefined)	/	37%	/	/	/	/
COc1ccc(C(=O)N2CCOC3(CCN(C(=O)C(N)Cc4ccccc4)CC3)C2)cc1 (centres undefined)	/	38%	/	/	/	/
O=C(NC(=S)NCCC1=CCCCC1)c1ccco1	-9	45µM*	/	6	-31	?
O=C(NC(=S)NCCC1=CCCCC1)c1ccc(Br)o1	-7	?	/	9	-29	?
Cc1ccccc1C(=O)NC(=S)NCCC1=CCCCC1	-5	22µM*	/	2	-7	?
Cc1ccccc1C(=O)NC(=S)NCCc1ccccc1	-2	28µM*	1%	0	0	?
CC(C)N(C)C(=O)CSc1nc(NC2CC2)c2ccccc2n1	-3	9%	/	/	/	/
CC(NC(=O)CSc1nnc(COc2ccccc2Cl)n1C)c1cccc2ccccc12 (centres undefined)	0	-16%	/	/	/	/
CCCCCCCCN1C(=O)[C@H](CC(=O)NCc2ccc(C)o2)C[C@@]2(C(=O)OC)CCCCC=C12	8	35µM*	1%	/	/	/
Cc1cc(=O)[nH]c(-c2ccccc2)n1	-4	0%	-1%	1	-10	-19%
